Sampled rows, rich in hits. Any-hit rate of the full collection: about 13%.
HCMV inh: human cytomegalovirus inhibition | HFF cells, HCMV-luciferase reporter, 72 h; stronger effect = lower value | 4.5% of 410,000 active | AID 1259415 | activity change, negative = inhibition, % at 57.5 µM; in the data active means activity change below about -60%; inconclusive means no clear call, values can overlap the other calls; inactive means above about -39%
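Two-dose cell screen: HFF monolayers treated with compounds and infected with luciferase-expressing HCMV at 1 PFU/cell, 72 h at 37C, then lysed for luciferase measurement.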
HCV inhibitor: blocks hepatitis C virus | Potency, µM (highest dose often 41.8 µM), for inactives: at the top dose activity change, negative = inhibition, hits mostly inhibitors | 3.4% of 340,000 active | Huh7.5.1 HCVcc-Cre infection, luciferase reporter, 44 h; further: potency means the concentration at half of the fitted maximal effect
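Seed cells (1,000/well) for 4 h; treat with compound and infect with HCVcc-Cre, moi about 0.5. Incubate 44 h, then detect luciferase activity.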
Pf growth 48h: inhibits P. falciparum growth in the first generation, 48 h | P. falciparum luciferase growth in erythrocytes, 48 h | Potency, µM (titrated, usually from 28.7 µM), for the others: at the top dose activity change, negative = inhibition, hits mostly inhibitors | 5.9% of 310,000 active; further: potency means the concentration at half of the fitted maximal effect
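Luciferase-expressing parasites in RBCs, 2% Hct / 0.1% parasitemia final; RPMI 1640 + 0.5% Albumax; 37 C, 5% CO2, one generation; luminescence read-out, lower signal = inhibition.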
Pf growth 96h: P. falciparum growth inhibition at 96 hour, primary screen for plastid delayed-death inhibitors; Potency, µM (doses to about 28.7 µM), for the others: at the top dose activity change, negative = inhibition, most hits filed as inhibitors; P. falciparum luciferase reporter growth, 96 h; 6.9% of 320,000 active; further: potency means the concentration at half of the fitted maximal effect
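Delayed-death screen, second-generation endpoint: infected erythrocytes, 2% hematocrit, 0.05% parasitemia final; 96 hours at 37 C, 5% CO2; luciferase detection reagent; luminescence decrease equals reduced growth.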
* hit, by the source's call; [ ] = dose if it differs, or a comment. Unless noted, the call rests on the fitted dose curve; in most records, active means well fitted inhibition curve with a large enough effect; inconclusive means small, poorly fitted or top-dose-only effect, or another doubt; inactive means no such curve, though single readings can be large or run the other way. On the % scale 0 is the no-effect control and ±100 the full control effect.

Results for COc1cccc2cc(/C(=N/O)c3ccc(Br)cc3)oc12 ?
HCMV inh: -66*; HCV inhibitor: -29%; Pf growth 48h: -9%; Pf growth 96h: -10%

What do the screens show for `CC(C)Sc1nc2sc3c(c2c(=O)n1Cc1ccccc1)CCCC3`?
HCMV inh: 29

Results for CCCCCCC1CCC(C(=O)NC(C(=O)O)C(C)C)CC1 (stereo unspecified) ?
HCMV inh: 14

How did Cn1cc(/C=N/NC(=O)c2cccc([N+](=O)[O-])c2)c2ccccc21 do in these assays?
HCMV inh: -22; HCV inhibitor: 10µM*; Pf growth 48h: 64%; Pf growth 96h: 3%

Results for Cc1nc2sc(C(c3cccs3)N3CC(C)CC(C)C3)c(O)n2n1 (stereo unspecified) ?
HCMV inh: -10; HCV inhibitor: 1%; Pf growth 48h: 6.6µM*; Pf growth 96h: inconclusive

What do the screens show for `O=C(c1ccco1)N1CCN(c2ccnc3cc(Cl)ccc23)CC1`?
HCMV inh: inconclusive; HCV inhibitor: 4%; Pf growth 48h: inconclusive; Pf growth 96h: 16%

How did CCc1ccc(C(O)(CC(C)C)C(CN2CCOCC2)c2ccccc2)cc1 (stereo unspecified) do in these assays?
HCMV inh: -90*; HCV inhibitor: inconclusive; Pf growth 48h: inconclusive; Pf growth 96h: -2%

What do the screens show for `CCc1cc2c(cc3c(=O)n(CC(=O)N4CCN(c5ccccn5)CC4)nc(CC)n32)s1`?
HCMV inh: -6; HCV inhibitor: 7.9µM*; Pf growth 48h: 2%; Pf growth 96h: 26%

How did Cc1ccc2c(=O)cc(C(=O)Nc3c(C)n(C)n(-c4ccccc4)c3=O)oc2c1C do in these assays?
HCMV inh: 9

How did O=C(Nc1cccc(Cl)c1N1CCCC1)c1ccc(Br)o1 do in these assays?
HCMV inh: inconclusive; HCV inhibitor: inconclusive; Pf growth 48h: 2%

How did C/C(=N\Nc1cc(C)nc(-c2ccccc2O)n1)c1ccccc1O do in these assays?
HCMV inh: -38; HCV inhibitor: 11µM*; Pf growth 48h: inconclusive; Pf growth 96h: inconclusive

What do the screens show for `Cc1ccc(CNC(=O)c2ccc(CSCc3c(F)cccc3Cl)o2)cc1`?
HCMV inh: -6

Results for COc1cc(C2c3cc4c(cc3OC(NNC(N)=S)C2C)OCO4)cc(OC)c1OC (stereo unspecified) ?
HCMV inh: -81*; HCV inhibitor: -12%

Results for CCN(C(=O)CSc1ncc(S(=O)(=O)c2ccc(C)c(Cl)c2)c(=O)[nH]1)c1cccc(C)c1 ?
HCMV inh: 7

Results for NCCCn1c(C(=O)c2ccc(Cl)cc2)c2ccc([N+](=O)[O-])cc2[n+]1[O-] ?
HCMV inh: -4; HCV inhibitor: 10µM*; Pf growth 48h: inconclusive; Pf growth 96h: inconclusive

What do the screens show for `Cn1c(=O)[nH]c(=O)c2c1nc(SCCN1CCCCC1)n2Cc1ccccc1`?
HCMV inh: -20; HCV inhibitor: 9%; Pf growth 48h: inconclusive; Pf growth 96h: -22%

How did COc1cccc(-n2nc(C#N)c(Cl)cc2=O)c1 do in these assays?
HCMV inh: -96*; HCV inhibitor: inconclusive; Pf growth 48h: 0%; Pf growth 96h: -4%

Results for COc1ccc(C(O)c2nc(-c3cccc(CO)c3)cs2)cc1 (stereo unspecified) ?
HCMV inh: -2

What do the screens show for `O=C(Cn1nnc2ccccc21)Nc1ccccc1[N+](=O)[O-]`?
HCMV inh: -18; HCV inhibitor: 14%; Pf growth 48h: -15%; Pf growth 96h: 44%

What do the screens show for `CCNc1nc(NCC)nc(ON=C(C)C)n1`?
Pf growth 48h: 3.7µM*; Pf growth 96h: 2.1µM*

How did CCOCCN1CCN(c2c(CC)c(C)nc3cc(-c4cc(OC)cc(OC)c4)nn23)CC1 do in these assays?
HCMV inh: -8; HCV inhibitor: inconclusive; Pf growth 48h: 1.5µM*; Pf growth 96h: 9%

How did Cc1ccc(S(=O)(=O)N2CCCCC2)cc1NC(=O)c1ccco1 do in these assays?
HCMV inh: -29

What do the screens show for `COc1ccc(OCC(=O)Nc2ccc(N3CCN(C(=O)c4ccccc4)CC3)c(Cl)c2)cc1`?
HCMV inh: inconclusive; HCV inhibitor: inconclusive; Pf growth 48h: 8.3µM*; Pf growth 96h: -78%

How did Cc1ccc(CN2CC[C@H]3C=CCc4cccc(c43)C2)cc1 do in these assays?
HCMV inh: -19; HCV inhibitor: inconclusive; Pf growth 48h: 5.2µM*; Pf growth 96h: inconclusive

What do the screens show for `CCOc1ccc(NC(=O)CN(C)C(=O)CSCc2ccc(C)cc2)cc1OCC`?
HCMV inh: -14; HCV inhibitor: -14%; Pf growth 48h: inconclusive; Pf growth 96h: inconclusive

What do the screens show for `Cc1ccc(S(=O)(=O)N(C)CCCC(=O)N2CCCCC2)cc1`?
HCMV inh: -15; HCV inhibitor: 4%; Pf growth 48h: -2%; Pf growth 96h: 297%

Results for O=C1CN(C(=O)CSc2nc3cc(Cl)ccc3c(=O)n2Cc2ccccc2)c2ccccc2N1 ?
HCMV inh: inconclusive; HCV inhibitor: 11µM*; Pf growth 48h: 3.3µM*; Pf growth 96h: inconclusive

Results for O=C1NC(=O)C2(Cc3ccccc3N3CCCC32)C(=O)N1Cc1ccccc1 (stereo unspecified) ?
HCMV inh: 17; HCV inhibitor: 0%; Pf growth 48h: inconclusive; Pf growth 96h: -5%

Results for COc1ccc(NC(=O)N(C)C[C@@H]2OCc3cnnn3CCCC(=O)N([C@@H](C)CO)C[C@@H]2C)cc1 ?
HCMV inh: -24

What do the screens show for `COc1ccc(OC)c(-c2nn(-c3ccccc3)cc2C(=O)NCC(c2ccco2)N2CCCC2)c1` (stereo unspecified)?
HCMV inh: -33; HCV inhibitor: -17%; Pf growth 48h: 9.3µM*; Pf growth 96h: inconclusive

What do the screens show for `COc1cn(CC(=O)Nc2ccccc2)c(CN2CCCCC2)cc1=O`?
HCMV inh: 16

Results for O=C(NCC(c1ccc2c(c1)OCO2)N1CCOCC1)c1ccccc1F (stereo unspecified) ?
HCMV inh: 63

What do the screens show for `CCCc1c(C(=O)N/N=C(\C)c2ccc3c(c2)OCO3)nnn1-c1nonc1N`?
HCMV inh: -6

Results for O=Cc1ccc(-c2ccc([N+](=O)[O-])cc2Cl)o1 ?
HCMV inh: -66*; HCV inhibitor: 1%; Pf growth 48h: 3%; Pf growth 96h: -15%

How did COc1ccc(CNC(=O)N2CCN(c3cccc(Cl)c3)CC2)cc1OC do in these assays?
HCMV inh: -1; HCV inhibitor: inconclusive; Pf growth 48h: 18%; Pf growth 96h: inconclusive

Results for Cn1c(=O)[nH]c(=O)c2c1nc(SCCO)n2Cc1ccccc1Cl ?
HCMV inh: 168; HCV inhibitor: 3%; Pf growth 48h: -26%; Pf growth 96h: inconclusive

Results for Cc1ccc(CSc2nc3c(c(N(C)C)n2)CCCC3)cc1 ?
HCMV inh: -35; HCV inhibitor: inconclusive; Pf growth 48h: 13µM*; Pf growth 96h: inconclusive

What do the screens show for `Cc1ccccc1CNC(=O)C1CCCN(c2nnc(-n3c(C)ccc3C)s2)C1` (stereo unspecified)?
HCMV inh: -35

How did CCN(CC)S(=O)(=O)c1ccc(OC)c(NC(=O)c2cccc(C)c2[N+](=O)[O-])c1 do in these assays?
HCMV inh: -27; HCV inhibitor: -15%; Pf growth 48h: -1%; Pf growth 96h: -5%
